Columns and labels:
Assay in all cases: PBM binding z-score (relative to random genomic background probes); higher = stronger binding; sequences stand for … in GC…GCGATTGACAGCGTAGAATGAAGG
[1] = system: RARb homodimer (NR concentration 270 nM)
Outline: (§1)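 Antibodies against each partner of ligand-free nuclear receptor dimers (one per run) detected binding on custom Agilent 4×180K protein-binding microarrays after 1 h incubation. The double-stranded probes had 34-nt variable regions carrying direct-repeat seeds, single-nucleotide variants, half-site ablations and random human genomic background sequences. Binding z-scores, from regression-normalized fluorescence, use the random background probes as reference.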

[2] = system: RARg:RXRa (NR concentration 270 nM, RXRa partner concentration 90 nM)
Outline: as §1

[3] = system: RARg homodimer (NR concentration 270 nM)
Outline: as §1

[4] = system: RXRa DBDmut IVT, anti-RXR (DBD mutation: RXRa K156A/R161A, NR concentration 90 nM)
Outline: as §1

[5] = system: RXRa homodimer (NR concentration 180 nM)
Outline: as §1

[6] = system: THRa:RXRa (NR concentration 90 nM, RXRa partner concentration 90 nM)
Outline: as §1

[7] = system: THRa homodimer (NR concentration 90 nM)
Outline: as §1

[8] = system: VDR homodimer (NR concentration 270 nM)
Outline: as §1

| Sequence | PBM binding z-score [1] | PBM binding z-score [2] | PBM binding z-score [3] | PBM binding z-score [4] | PBM binding z-score [5] | PBM binding z-score [6] | PBM binding z-score [7] | PBM binding z-score [8] |
| --- | --- | --- | --- | --- | --- | --- | --- | --- |
| CCGACTGAGGCAAGGTTACCATAACGCACAGCCA | 1.01 | 0.557 | 0.458 | 0.18 | 0.97 | 1.26 | 0.413 | 0.118 |
| TGTTGTAGATCAAGCAGGTTAAGAAAGCCTGAGT | 0.0369 | -0.0637 | 0.062 | -1.02 | -0.024 | 0.0864 | -0.545 | -0.058 |
| GCTCGGAGGACAAGGTCAGAGATTTGTCCGTAGA | 2.83 | 2.84 | 3.13 | 0.212 | 2.23 | 2.82 | 1.51 | 0.17 |
| ATACCAAGTTGATCGTGAGGTCGTTGATACTAAC | 1.39 | 1.26 | 0.677 | 1.34 | 1.08 | 2.75 | 2.33 | 3.08 |
| ACTCGGAGGACAAAGGTCAAAGCTACGCCAGTGA | 5.02 | 7.08 | 6.07 | 1.75 | 6.78 | 4.03 | 0.972 | 2.28 |
| ATACCAAGGTGATCGTGAAGTCGTTGATACTAAC | 0.398 | 0.416 | 0.171 | 0.398 | 0.357 | 1.01 | 0.796 | 0.18 |
| GCTGCTAGGCCAACTGATGGTCAGCTAAAGCTCG | 0.279 | 0.0424 | 0.383 | -0.307 | -0.651 | -0.291 | -1.08 | -1.03 |
| CAGCCTAGATCAGGGCCAGTATAGGAGGAACGTT | -0.147 | -0.262 | -0.227 | -0.728 | -0.559 | -0.634 | -0.417 | -0.384 |
| CAAACTAGGTCACAGGAAGGTCAAAGTCCGCATG | 5.1 | 7.79 | 7 | 2.17 | 6.07 | 4.36 | 2.46 | 3.1 |
| AGAACGAGTGCAATGAGTTGATAGCACGGGTGGC | -0.553 | 0.1 | -0.109 | 2.82 | 0.283 | -0.264 | -1.03 | 4.06 |
| CCTACTGGGCTAAAGGTCATTGATTCCAATGCTC | 4.22 | 4.96 | 4.27 | 1.17 | 5.21 | 3.15 | 0.533 | 2.18 |
| ACTTACGGGTCAACAAGGTTATAGCACGCGTATA | 3.84 | 5.44 | 5.07 | 2.33 | 5.87 | 4.04 | 1.05 | 2.78 |
| CGAACTAGGTCATTGGCAGGACAGTGAATAGTAA | 2.75 | 4.52 | 4.07 | 2.36 | 2.52 | 3.09 | 0.749 | 0.995 |
| TGAATGAGGTTATAAGATCAGCGAACGTTGCAAA | 0.0466 | 1.48 | 1.05 | 0.409 | 1.9 | 1.61 | -0.141 | 0.262 |
| CCTAGATGGTCAAGGTCACACACGCTATAGGTAC | 4.55 | 4.69 | 4.96 | 2.04 | 4.74 | 4.1 | 3.84 | 3.61 |
| AATACAGGGTCACTAGGCCAGAATAGGTACGAAT | 3.3 | 5.17 | 4.76 | 2.85 | 5.58 | 3.41 | 1.4 | 2.52 |
| GCGACAGGGGCATCAGCAGGTTACCATAACTTAA | 1.23 | 1.9 | 0.934 | 0.988 | 0.871 | 1.61 | 0.015 | 0.188 |
| AATACAGGGTCACAAGGCCAGAGTAGGTACGAAT | 3.8 | 6.03 | 5.53 | 3.06 | 6.78 | 3.86 | 1.78 | 2.64 |
| GCGACTGGGGCAACAGCAGGTTACCATAACTTAA | 0.882 | 0.815 | 0.776 | -0.15 | 0.454 | 1.67 | -0.275 | -0.281 |
| ATCGCAAGGTCGACGAGGTGAGTATACACCGTTT | 1.72 | 2.58 | 2.37 | 1.32 | 2.26 | 3.41 | 1.26 | 1.21 |
| GCTGCTAGGTCAGGTTGATCAGCTAACGGGTACG | 2.24 | 2.65 | 3.71 | 0.558 | 1.14 | 1.73 | 0.499 | 0.442 |
| AGAATGAGGCTACCAAAGATCAGGGAAACGCTTG | -0.364 | 0.21 | 0.34 | -0.268 | 0.156 | 0.463 | -0.609 | -0.541 |
| CCTAGCAGGCCAATCTGGTTCACTCAAGGCTTGA | 0.26 | -0.172 | -0.0939 | 0.398 | -0.304 | 1.38 | -0.212 | 0.42 |
| ACTATTAGTTGAGACGAGGGCACCCGATAGGTTG | 1.01 | 0.598 | 1.02 | 0.586 | 0.681 | 2.57 | 0.574 | 0.89 |
| TAGCCTAGGTCATGGGCCAGTAGACCACGCGAAC | 3.01 | 4.29 | 4.33 | -0.149 | 3.68 | 3.04 | 1.09 | 0.284 |
| TCTTGTAAATCAATAGAGGTTAAGAAAGTGCGCT | 1.42 | 0.907 | 0.577 | 1.23 | 1.46 | 1.56 | 0.0458 | 0.639 |
| CCGAGTAGATTATGGGGCATTCAGGCAACGGTGA | 0.0129 | -0.113 | 0.0692 | 0.349 | -0.0432 | 0.271 | -0.141 | -0.481 |
| CCGGGTAGGTTATGGGGCATTCAGGCAACGGTGA | 1.1 | 0.906 | 0.708 | -1.46 | 0.781 | 0.806 | 0.313 | 0.138 |

From the supplement of paper PMC6555819
